This is a sample that favours compounds with a hit; in the whole collection about 2.4% have one here.
Pol iota inh – blocks human DNA polymerase iota activity. Q9UNA4. Pol iota fluorescent replication assay, 10 min. Potency, µM (highest dose often 115 µM), hits mostly inhibitors. 390,000 compounds, 1% hits. AID 588590
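Pol iota at 10 nM preincubated 15 min with compounds at room temperature; reaction started with fluorescent substrate, 50 nM final. Fluorescence read kinetically at 0 and 10 min; buffer-only wells as negative control.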
Pol eta inh-1 – blocks human DNA polymerase eta activity; 390,000 compounds, 1.2% hits; AID 588591; Q9Y253; Potency, µM (titrated, usually from 114 µM), most hits filed as inhibitors; recombinant Pol eta, fluorescent DNA replication assay
Target sequence (Q9Y253 whole entry, looked up): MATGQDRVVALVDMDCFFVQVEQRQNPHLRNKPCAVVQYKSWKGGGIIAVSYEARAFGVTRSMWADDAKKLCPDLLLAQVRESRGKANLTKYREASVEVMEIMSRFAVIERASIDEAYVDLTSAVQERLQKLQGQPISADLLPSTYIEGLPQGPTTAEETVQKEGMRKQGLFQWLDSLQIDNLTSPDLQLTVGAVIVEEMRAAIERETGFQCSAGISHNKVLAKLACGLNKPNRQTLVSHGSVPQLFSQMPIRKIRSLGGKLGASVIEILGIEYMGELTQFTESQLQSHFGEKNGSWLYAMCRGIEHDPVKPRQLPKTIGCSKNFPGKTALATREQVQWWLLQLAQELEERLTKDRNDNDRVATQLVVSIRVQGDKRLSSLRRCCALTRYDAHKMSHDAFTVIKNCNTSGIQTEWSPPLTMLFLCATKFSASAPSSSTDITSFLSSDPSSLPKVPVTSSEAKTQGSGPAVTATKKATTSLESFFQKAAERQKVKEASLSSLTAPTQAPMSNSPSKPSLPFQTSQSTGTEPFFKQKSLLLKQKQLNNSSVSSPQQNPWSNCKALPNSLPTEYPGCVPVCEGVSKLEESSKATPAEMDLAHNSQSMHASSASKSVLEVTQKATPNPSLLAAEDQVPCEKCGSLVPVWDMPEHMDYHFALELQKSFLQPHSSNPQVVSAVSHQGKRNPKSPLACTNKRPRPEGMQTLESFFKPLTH
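Fluorescent replication assay: 50 nM final substrate added after a 15 min room-temperature compound preincubation with 10 nM enzyme. Signal taken at 0 min and again at 10 min.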
Pol kappa inh-1 – DNA polymerase kappa (human) inhibition. Q9UBT6. purified Pol kappa, fluorescent DNA synthesis assay, 10 min. Potency, µM (highest dose often 107 µM), usual class: inhibitors. 400,000 compounds, 0.53% hits
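First, compounds were pin-transferred onto 10 nM Pol kappa. After 15 min at room temperature, substrate was added to 50 nM final. Fluorescence was then measured kinetically at 0 and 10 min.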
FEN1 inhibitor – blocks human flap endonuclease 1; P39748; Recombinant FEN1 flap cleavage, fluorescence, 15 min; Potency, µM (top dose mostly 114 µM), usual class: inhibitors; 390,000 compounds, 0.35% hits; AID 588795; note: nearly all actives have a fitted effect of over 65% in size
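FEN1 at 10 nM, compound pretreatment for 15 min (room temperature), 50 nM final substrate to initiate; endpoint reads at 0 and 15 min; DMSO-only plates used as vehicle background.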
Pol beta inh – inhibitors of human DNA polymerase beta | P06746 | 340,000 compounds, 1.3% hits | Potency, µM (top dose mostly 114 µM), actives largely listed as inhibitors | Pol beta primer extension/strand displacement, fluorescence kinetic
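Homogeneous kinetic assay of primer extension and strand displacement by 10 nM Pol beta, preincubated 15 min at room temperature with compound before 50 nM substrate (final) was added. Read at 0 and 10 min; four-parameter Hill fit.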
TDP1 block – TDP1 (human) enzyme inhibition | Q9NUW8 | recombinant TDP1, AlphaScreen DNA substrate cleavage | Potency, µM (series often up to 130 µM), most hits filed as inhibitors | 350,000 compounds, 0.28% hits; note: nearly all actives have a fitted effect of over 40% in size
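Enzyme-compound mixtures sat 15 min at room temperature, followed by a 5 min reaction with 15 nM final substrate and 10 min with AlphaScreen beads. Recombinant human Tdp1 was used at 1 nM final.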
PGK validate – TbPGK inhibition, hit validation | shares compounds with Pol kappa inh-1 | TbPGK coupled GAPDH assay, Kinase-Glo luminescence | Potency, µM (doses to about 57.5 µM), actives largely listed as inhibitors | 500 compounds, 79% hits; note: nearly all actives have a fitted effect of over 65% in size
Pol iota confirm – Confirm cherry-picked inhibitors of human polymerase iota. Potency, µM, actives largely listed as inhibitors. 1,500 compounds, 77% hits. Pol iota primer extension, TAMRA/BHQ fluorescence. shares compounds with Pol kappa inh-1
Pol kappa inh-2 – Pol kappa (human) inhibition, cherry-pick confirmation; 920 compounds, 76% hits; shares compounds with Pol eta inh-1; purified Pol-kappa, fluorescent strand-displacement substrate; Potency, µM, most hits filed as inhibitors; AID 720501
Pol eta inh-2 – Pol eta (human) inhibition, cherry-pick confirmation. shares compounds with Pol eta inh-1. Pol eta primer extension, TAMRA/BHQ fluorescence, 10 min. 2,600 compounds, 64% hits. Potency, µM, hits mostly inhibitors
Numbers stand for hits; 0 = inactive; ? = inconclusive; - = no result shown; [ ] = dose if it differs, or a comment. Calls come from the whole dose curve; as a rule, active = well fitted curve in the direction sought with a large enough effect; inconclusive = small, poorly fitted or top-dose-only effect, or another doubt; inactive = no such curve, though single readings can be large; an effect the other way counts as inactive or inconclusive.

SMILES	Pol iota inh	Pol eta inh-1	Pol kappa inh-1	FEN1 inhibitor	Pol beta inh	TDP1 block	Pol iota confirm	Pol eta inh-2	others
O=C(N/N=C/c1ccncc1)c1cc2c(ccc3ccccc32)o1	0	?	0	0	0	-	-	-
COc1cccc(Cn2c(=O)cnc3cnc(Oc4cccc(Cl)c4)nc32)c1	-	-	0	-	-	-	-	-
Cc1cccc(NC(=O)Cn2c(O)c(N=NC(=O)c3ccccc3O)c3ccccc32)c1	0	44.7µM	0	0	15.8µM	0	47.4	?
COc1ccc2c(c1)c(=O)oc1cc(OCC(=O)N3CCc4ccccc4C3)ccc12	?	89µM	?	0	11µM	13µM	34	76	PGK validate=3.3µM;Pol kappa inh-2=8.4
CC(=O)Nc1ccc(NC(=O)CSc2nc(N)c(NC(=O)c3ccccc3F)c(=O)[nH]2)cc1	40µM	25µM	?	0	?	?	67	?	Pol kappa inh-2=?
CN(C)c1ccc2cc(S(=O)(=O)O)cc(O)c2c1	?	10µM	32µM	50µM	-	-	?	19
CC1(OC(=O)c2ccc(Cl)nc2)C(=O)C=C2C=C3CCCN3C=C2C1=O (stereo not given)	?	14µM	50µM	?	25µM	8.9µM	67	48
COc1ccc(NC(=O)CCCn2nc(C)c3c(C)n(-c4ccccc4)nc3c2=O)cc1OC	0	0	0	0	0	0	-	-
NC1=NC(=O)/C(=C\c2ccco2)S1	?	18µM	40µM	50µM	?	-	17	27	Pol kappa inh-2=12
O=C(Nc1ccc(NC(=O)c2cccc([N+](=O)[O-])c2)cc1)c1cccc([N+](=O)[O-])c1	0	0	0	0	0	-	-	-
Cc1ccccc1-c1ccc2ncnc(N3CCOCC3)c2c1	-	-	0	-	-	-	-	-
CCN=C1S/C(=C\c2cn(C(C)=O)nc2-c2ccccc2)C(=O)N1CC	0	0	0	0	0	0	-	-
NC1=NC(=O)/C(=C/c2ccc(-c3ccc(S(N)(=O)=O)cc3)o2)S1	45µM	22µM	79µM	?	?	-	34	54	Pol kappa inh-2=21
O=C(NCCc1ccccc1)c1nccc2ccccc12	0	0	0	0	-	0	-	-
Cc1cc(=O)[nH]c(N/N=C/c2ccc(OC(=O)c3ccco3)cc2)n1	0	50µM	0	0	0	0	?	-
COc1ccc(S(=O)(=O)N2c3ccc(Cl)cc3[C@](O)(c3ccccc3Cl)[C@@H]2C(=O)N2CCC[C@H]2C(N)=O)cc1OC	-	-	0[19.4 µM]	-	-	0	-	-
CN(N=O)c1ccc(/C=C2\C=Cc3ccccc32)cc1	0	-	0	0	-	-	-	-
Cc1nc2ccc(C(=O)N/N=C/c3cc([N+](=O)[O-])ccc3O)cc2[nH]1	0	?	0	0	?	0	-	-
CCOC(=O)C1=C(COC(=O)/C=C/c2ccco2)NC(=O)NC1C (stereo not given)	14µM	11µM	50µM	0	-	-	19	27
Cc1c(C(=O)O)sc2nc(CSc3ncc(C(F)(F)F)cc3Cl)[nH]c(=O)c12	?	32µM	0	0	40µM	-	?	67
Cc1ccc(CNC(=O)Cn2nnc(C(=O)Nc3cccc(C)c3C)c2N)cc1	0	0	0	0	0	0	-	-
CC1(C)Cc2c(sc3[nH]c(=S)n(Cc4ccco4)c(=O)c23)CO1	0	0	0	0	0	-	-	-
CCN(CC)c1ccc2c(c1)oc(=O)c1c(Cl)cc(=O)oc12	14µM	14µM	?	0	0	-	?	?
N#CC(C#N)=Cc1cccn1-c1ccc(C(=O)O)cc1	18µM	10µM	40µM	0	5µM	3.2µM	19	27	Pol kappa inh-2=17
O=C(COC(=O)c1cccs1)NCc1ccco1	20µM	14µM	?	0	20µM	45µM	75	85
SMILES	Pol iota inh	Pol eta inh-1	Pol kappa inh-1	FEN1 inhibitor	Pol beta inh	TDP1 block	Pol iota confirm	Pol eta inh-2	others
Cc1ccc(S(=O)(=O)N2[C@@H](c3ccc(C(C)(C)C)cc3)C(C(=O)O)=CC[C@H]2c2ccc(Cl)cc2)cc1	?	79.4µM	?	0	-	0	?	?	Pol kappa inh-2=67
COc1ccc(CCNC(=O)c2cc(-c3ccco3)nc3ccccc23)cc1	22µM	8.9µM	79µM	0	-	-	34	67
Cc1cc(Nc2cccc(C(F)(F)F)c2)n2nc(C)nc2n1	0	0	0	0	0	0	-	-
CC1CC=CC2C1C(=O)N(Cc1ccccc1)C2c1ccc(-c2ccc(F)cc2)cc1F (stereo not given)	?	-	0	0	-	0	-	-
Cc1cc(C)n(CCc2nc(-c3ccco3)cs2)n1	14µM	79µM	71µM	0	32µM	-	75	85
COc1cc(/C=C(\CCC(=O)O)c2nc3ccccc3s2)ccc1OCC(=O)Nc1c(Cl)cccc1Cl	0	?	0	?	-	28µM	38	76	PGK validate=10µM
COc1cc2nc(N3CCCN(C)CC3)nc(N)c2cc1OC	0	-	0	?	-	-	-	-
COCCNC(=O)c1cc2c(-c3ccc(Cl)cc3)nn(C)c2s1	?	0	0	?	0	0	-	-
C/C=C/C=C\C(=O)Nc1cccc(C2=NOC3(C2)C[C@@H](C(N)=O)N(C(=O)/C(C)=C/C)C3)c1 (stereo not given in full)	15.8µM	17.8µM	50.1µM	0	0	0	10.6	16.9
CCOc1ccc(N(CC)S(=O)(=O)N2CCCC(C(=O)Nc3cc(Cl)ccc3OC)C2)cc1 (stereo not given)	0	0	0	0	0	0	-	-
CCN(CC)S(=O)(=O)c1ccc(NC(=O)CSc2nnc3c(n2)[nH]c2ccccc23)cc1	0	-	0	0	-	-	-	-
COc1ccc(Cl)cc1NC(=O)c1c(NCc2ccc(C)o2)sc2c1CCCCC2	?	?	0	0	0	0	-	?	Pol kappa inh-2=?
O=C(O)c1ccccc1/C=N/NC(=O)c1cc(-c2ccco2)nc2ccccc12	?	3.2µM	35µM	?	8.9µM	-	17	7.6
O=c1c(Cl)c(Cl)cnn1Cc1ccccc1Cl	?	?	0	0	?	0	-	-
CCc1cccc(NC(=O)COC(=O)c2ccccc2OCc2ccccc2Br)c1	0	-	0	0	-	-	-	-
C=CCn1c(=O)[nH]c2cc(C(=O)N3CCN(c4ccc(C(C)=O)cc4)CC3)ccc2c1=O	?	?	?	0	35µM	0	47	-
O=C(N/N=C/c1c[nH]c2ccc(Br)cc12)c1ccncc1	56µM	?	0	0	?	89µM	67	-
